ChEMBL document CHEMBL4808148, “HDAC6 screening dataset using tau-based substrate in an enzymatic assay yields selective inhibitors and activators” (2021)
Screen size: about 5,600 compounds; about 390 (7%) showed an effect of 50% or more. The sample holds strong results, similar compounds and a random draw of the others, so the mix is not that of the screen.

Experiments:
[1] = molecular target: T1, Protein deacetylase HDAC6 (Homo sapiens) (UniProt Q9UBN7); settings: at 10 µM
T1 sequence (whole entry): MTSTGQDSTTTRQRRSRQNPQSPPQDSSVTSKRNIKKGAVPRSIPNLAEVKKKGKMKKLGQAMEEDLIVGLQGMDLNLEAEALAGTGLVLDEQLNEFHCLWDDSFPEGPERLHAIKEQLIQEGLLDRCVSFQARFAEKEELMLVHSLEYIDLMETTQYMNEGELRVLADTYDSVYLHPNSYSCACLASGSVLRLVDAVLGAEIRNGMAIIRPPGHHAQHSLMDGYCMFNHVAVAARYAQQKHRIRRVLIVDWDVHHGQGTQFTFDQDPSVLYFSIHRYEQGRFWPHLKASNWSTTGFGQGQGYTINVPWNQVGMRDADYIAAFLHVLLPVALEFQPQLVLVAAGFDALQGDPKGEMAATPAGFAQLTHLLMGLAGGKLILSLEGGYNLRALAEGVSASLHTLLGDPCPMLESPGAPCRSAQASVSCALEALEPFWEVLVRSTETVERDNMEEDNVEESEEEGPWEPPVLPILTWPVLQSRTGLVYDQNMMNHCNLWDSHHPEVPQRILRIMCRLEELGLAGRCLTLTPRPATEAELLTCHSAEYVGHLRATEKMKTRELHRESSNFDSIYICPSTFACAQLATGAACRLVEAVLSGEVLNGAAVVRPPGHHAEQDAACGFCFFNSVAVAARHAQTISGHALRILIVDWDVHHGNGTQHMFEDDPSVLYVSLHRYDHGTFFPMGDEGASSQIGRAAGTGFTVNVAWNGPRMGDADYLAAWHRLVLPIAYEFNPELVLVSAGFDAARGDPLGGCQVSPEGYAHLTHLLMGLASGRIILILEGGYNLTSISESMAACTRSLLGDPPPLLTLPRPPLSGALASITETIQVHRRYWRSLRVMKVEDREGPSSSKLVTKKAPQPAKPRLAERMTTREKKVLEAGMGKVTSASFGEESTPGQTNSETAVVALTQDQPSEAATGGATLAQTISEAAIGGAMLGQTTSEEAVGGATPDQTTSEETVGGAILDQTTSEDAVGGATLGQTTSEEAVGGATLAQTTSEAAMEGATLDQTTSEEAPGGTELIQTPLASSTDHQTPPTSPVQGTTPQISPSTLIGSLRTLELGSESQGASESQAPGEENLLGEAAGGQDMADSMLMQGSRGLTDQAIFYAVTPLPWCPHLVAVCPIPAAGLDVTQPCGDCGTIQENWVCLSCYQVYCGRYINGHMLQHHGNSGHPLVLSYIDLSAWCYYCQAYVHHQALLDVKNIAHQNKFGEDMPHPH

[2] = molecular target: Protein deacetylase HDAC6 (Homo sapiens) (UniProt Q9UBN7); settings: at 10 µM; remark: listed apart in the source

| Compound | inhibition [1] | inhibition [2] |
| --- | --- | --- |
| c1cc(CN2CCCCC2)cc(OCCCNc2nc3ccccc3s2)c1 | 59.6% |  |
| CCCCNNC(=O)c1ccc(Br)cc1 | 35.4% |  |
| COc1cc(C[C@@H](CO)[C@H](CO)Cc2ccc(O)c(OC)c2)ccc1O | 21.1% |  |
| COc1cccc(/C=N/C=N/c2cccc(OC)c2)c1 | 99.8% |  |
| CN(CC[C@@H](Oc1ccc(-c2ccccc2)cc1)c1ccc(F)cc1)CC(=O)O | -3.28% |  |
| Fc1ccc(-c2c3cccc(C(F)(F)F)c3nn2Cc2ccc(F)cc2Cl)cc1 | 2.87% |  |
| O=C1c2ccc(Nc3ccc(F)cc3F)cc2CCc2ccc(OC[C@H](O)CO)cc21 | 24.2% |  |
| O=c1ncn2nc(Sc3ccc(F)cc3F)ccc2c1-c1c(Cl)cccc1Cl | 36.3% |  |
| COc1ccc2cc([C@H](C)C(=O)O)ccc2c1 | -2.33% |  |
| Nc1ncnc2c1ncn2[C@H]1CC[C@@H](CO)O1 | 46% |  |
| CC(=O)NC[C@H]1CN(c2ccc(-c3ccc(CNCc4cnn[nH]4)cc3)c(F)c2)C(=O)O1 | 35.9% |  |
| COc1cc2ncc(-c3ccccc3)nc2cc1OC | 97.8% |  |
| N#C[C@@H]1CCCN1C(=O)CNC12CC3CC(CC(O)(C3)C1)C2 | -7.44% |  |
| Nc1cccc2c(=O)[nH][nH]c(=O)c12 | 35.2% |  |
| N#Cc1cc2c(OCC(O)CN3CCN(C(c4ccccc4)c4ccccc4)CC3)cccc2[nH]1 (racemic) | 3.02% |  |
| CN(C)c1ccc(/C=C2\C(=O)Nc3ccccc32)cc1 | 101% |  |
| C[C@H]1[C@H](C)CC[C@]2(C(=O)O)CC[C@]3(C)C(=CC[C@@H]4[C@@]5(C)C[C@@H](O)[C@H](O)C(C)(C)[C@@H]5CC[C@]43C)[C@H]12 | -2.75% |  |
| [O-][S+](c1ccccc1)c1ccc2nnnn2n1 (stereo not drawn) | -5.95% |  |
| Cc1ccc(S(N)(=O)=O)cc1 | -0.54% |  |
| Cn1cnc([N+](=O)[O-])c1Sc1ncnc2[nH]cnc12 | 12.8% |  |
| O=C(O)Cc1cccc2c(=O)cc(-c3ccccc3)oc12 | 23.3% |  |

| Compound | inhibition [1] | inhibition [2] |
| --- | --- | --- |
| COc1cc(OC)c2c(=O)[nH]c(-c3cc(C)c(OCCO)c(C)c3)nc2c1 | 80.1% |  |
| CCCCOC(=O)c1cc2c(cn1)[nH]c1ccccc12 | 78.3% |  |
| Cc1nn(C)c2c1C(c1ccc(C(F)(F)F)cc1)C(C#N)=C(N)O2 (stereo not drawn) | 27.3% |  |
| CN1C(=O)/C(=C2/C(=O)Nc3ccccc32)c2ccccc21 | 32.9% |  |
| COc1cc2c(cc1C(F)(F)F)N(C(=O)Nc1cc(F)cc(-c3cccnc3)c1)CC2 | -6.46% |  |
| NC(=O)Nc1cc(-c2cccc(F)c2)sc1C(=O)N[C@H]1CCCNC1 | 8.78% |  |
| CN1c2c([nH]c(N)nc2=O)NC[C@@H]1CNc1ccc(C(=O)N[C@@H](CCC(=O)O)C(=O)O)cc1 | 11.1% |  |
| O=C1c2ccccc2C(=O)C1c1ccc(Cl)cc1 | 18.6% |  |
| AUROTHIOGLUCOSE, CHEMBL1697725 |  | 8.56% |
| COc1ccc(/C=C\c2cc(OC)c(OC)c(OC)c2)cc1O | 14.7% |  |
| COC1=C(OC)C(=O)C(C/C=C(\C)CC/C=C(\C)CC/C=C(\C)CC/C=C(\C)CC/C=C(\C)CC/C=C(\C)CC/C=C(\C)CC/C=C(\C)CC/C=C(\C)CCC=C(C)C)=C(C)C1=O | 4.15% |  |
| O=C(O)/C=C/c1ccc(-c2ccc(O)c(C34CC5CC(CC(C5)C3)C4)c2)cc1 | 30.5% |  |
| CN1CCCN=C1/C=C/c1cccs1 | 82.3% |  |
| NS(=O)(=O)C#Cc1ccccc1 | -0.7% |  |
| CC(C)(O)c1coc(S(=O)(=O)NC(=O)Nc2c3c(cc4c2CCC4)CCC3)c1 | -9.36% |  |
| C=C1/C(=C\C=C2/CCC[C@]3(C)[C@@H]([C@H](C)CC[C@@H](O)C(C)C)CC[C@@H]23)C[C@@H](O)C[C@@H]1O | 24.3% |  |
| CCCCc1nc2ccn(CC(=O)N(C)C)c(=O)c2n1Cc1ccc(-c2ccccc2-c2nnn[nH]2)cc1 | 0.96% |  |
| O=C(O)CCCCCCCC(=O)O | 29.8% |  |
| C(#Cc1nc2ncccc2nc1OCCN1CCCC1)c1ccccc1 | 30.5% |  |
| O=C(OCCOCCO)c1ccccc1Nc1cccc(C(F)(F)F)c1 | 46.4% |  |
| O=C(NCCCCCCNC(=O)ON=C1CCCCC1)ON=C1CCCCC1 | 40.7% |  |

| Compound | inhibition [1] | inhibition [2] |
| --- | --- | --- |
| O=C1NCCN1CCN1CCC(c2cn(-c3ccc(F)cc3)c3ccc(Cl)cc23)CC1 | 3.95% |  |
| COc1cccc([C@@H](C)NCCCc2ccccc2Cl)c1 | 2.6% |  |
| O=c1[nH]cnc2c1cnn2[C@@H]1O[C@H](CO)[C@@H](O)[C@H]1O | 20.8% |  |
| COc1cc(OC)cc(N(CCNC(C)C)c2ccc3ncc(-c4cnn(C)c4)nc3c2)c1 | -0.23% |  |
| CCCCC1=NC2(CCCC2)C(=O)N1Cc1ccc(-c2ccccc2-c2nnn[nH]2)cc1 | -8.81% |  |
| C[C@@H]1C[C@H]2[C@@H]3CCC4=CC(=O)C=C[C@]4(C)[C@@]3(Cl)[C@@H](O)C[C@]2(C)[C@@]1(OC(=O)c1ccco1)C(=O)CCl | -2.71% |  |
| Cc1c(-c2ccc(O)cc2)n(Cc2ccc(OCCN3CCCCCC3)cc2)c2ccc(O)cc12 | 86.2% |  |
| COc1ccc(Nc2nccc(NCCO)n2)cc1 | 37.2% |  |
| Cc1c(OCc2cccc(-c3ccc(C(=O)O)cc3)c2)cc2c(c1C)C(=O)C(C1CCCC1)C2 (stereo not drawn) | -0.56% |  |
| C[C@@H]1CCCN1CCc1cc2cc(-c3ccc(C#N)cc3)ccc2o1 | 25.1% |  |
| Nc1ncnc2nc(-c3ccc(N4CCOCC4)nc3)cc(-c3cccc(Br)c3)c12 | 19.8% |  |
| O=C(Nc1cccc2cccnc12)c1ccc(N2C(=O)[C@@H]3[C@H](C2=O)[C@H]2C=C[C@@H]3C2)cc1 | -1.4% |  |
| CC(C)(C)c1ccc(C(=O)CCCN2CCC(OC(c3ccccc3)c3ccccc3)CC2)cc1 | 25.3% |  |
| CN1CCCC(CC2c3ccccc3Sc3ccccc32)C1 (stereo not drawn) | 34.4% |  |
| CN1CCC(COc2cnc(-c3cccc(Cn4nc(-c5cccc(C#N)c5)ccc4=O)c3)nc2)CC1 | 17.5% |  |
| Cc1csc(-c2nnc(Nc3ccc(Oc4ncccc4-c4ccnc(N)n4)cc3)c3ccccc23)c1 | 72.1% |  |
| COC(=O)/C=C/c1cccc(N(Cc2ccc(-c3ccc(N(C)C)cc3)cc2)C(=O)C2CCCCC2)c1 | -3.18% |  |
| OCc1ccc(-c2ccc(-c3ccc(CO)s3)o2)s1 | 102% |  |
| COc1ccc2c(C)nc(Nc3nc(C)c(C)c(O)n3)nc2c1 | 20.5% |  |
| OCc1c[nH]c2ccccc12 | 2.93% |  |
| CC(C)c1onc(-c2c(Cl)cccc2Cl)c1COc1ccc(/C=C/c2cccc(C(=O)O)c2)c(Cl)c1 | 3.22% |  |
